Source: PubChem
Shiga toxin inh – inhibitors of Shiga toxin in Vero cells. inhibition, % at 38.7 µM. Vero cells, Shiga toxin protein synthesis inhibition reporter. 290,000 compounds, 9.2% hits; in the data active = inhibition mostly above about 28%, no sharp cut-off; inactive = mostly below about 43%
NS1 inh – blocks influenza NS1 protein function; 270,000 compounds, 0.4% hits; Potency, µM (top dose mostly 46.1 µM); AID 2326; calls by dose curve; note: actives are rising curves; nearly all actives have a fitted effect of over 50% in size
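In this qHTS, NS1 from influenza A is expressed in budding yeast, where it slows growth. Cells are switched from glucose to 2% galactose medium (pH 6.0, -URA), treated with compound, and growth recovery is read at OD600.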
CHX counter – counter-screen hit for Shiga toxin inhibitors, cycloheximide | 300,000 compounds, 12% hits | AID 2314 | cell reporter, cycloheximide protein synthesis inhibition counterscreen | max response, %; in the data active = max response mostly above about 13%, no sharp cut-off; inactive = mostly below about 14%; note: read at 38.3 µM for the half of the compounds with a filed dose
LmPK inh – blocks Leishmania mexicana pyruvate kinase activity. Potency, µM (titrated, usually from 57.5 µM), usual class: inhibitors. 290,000 compounds, 0.37% hits. purified LmPK, Kinase-Glo ATP luminescence, 1 h
Target sequence (Q27686 whole entry, looked up): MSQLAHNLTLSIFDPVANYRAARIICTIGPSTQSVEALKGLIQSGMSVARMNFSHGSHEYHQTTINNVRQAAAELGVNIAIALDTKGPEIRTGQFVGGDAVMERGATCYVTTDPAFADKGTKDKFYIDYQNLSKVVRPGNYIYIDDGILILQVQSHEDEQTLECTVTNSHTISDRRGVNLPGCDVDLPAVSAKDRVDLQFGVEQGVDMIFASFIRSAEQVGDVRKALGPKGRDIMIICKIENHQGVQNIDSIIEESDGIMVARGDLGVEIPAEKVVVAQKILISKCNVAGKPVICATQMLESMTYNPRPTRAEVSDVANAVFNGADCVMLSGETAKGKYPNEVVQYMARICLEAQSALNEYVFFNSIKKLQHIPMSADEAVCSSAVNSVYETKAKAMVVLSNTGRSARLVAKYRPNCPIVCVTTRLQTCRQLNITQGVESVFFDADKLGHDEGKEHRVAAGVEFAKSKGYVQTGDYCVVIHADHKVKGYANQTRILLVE
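Kinase-Glo luminescence read after 1 h RT reaction of 0.1 nM LmPK with 0.5 mM PEP and 0.1 mM ADP. Activity scaled between uninhibited and enzyme-free controls.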
TbPYK inhibitor – inhibitors of Trypanosoma brucei pyruvate kinase; Q57TT1; TbPYK enzyme, Kinase-Glo Plus ATP luminescence, 45 min; Potency, µM (titrated, usually from 76.8 µM), actives largely listed as inhibitors; 410,000 compounds, 0.12% hits; note: nearly all actives have a fitted effect of over 50% in size
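Screened from lowest to highest concentration, compounds were pinned into TbPYK/substrate mixtures, and ADP (130 uM final) was added. Plates sat at room temperature for 45 min prior to Kinase-Glo Plus detection by luminescence.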
SARS PLP yeast – SARS-CoV PLP inhibition in yeast | 330,000 compounds, 0.19% hits | S. cerevisiae expressing SARS-CoV PLpro, growth rescue | AID 485353 | Potency, µM (doses to about 32.9 µM), actives largely listed as activators; calls by dose curve; note: nearly all actives have a fitted effect of over 55% in size
Hits are given with their value; . = inactive; ? = inconclusive; / = no result given; + = active, no number. This excerpt belongs to a sample that is enriched for hits. Unless noted, calls come from the whole dose curve; as a rule, active = well fitted curve in the direction sought with a large enough effect; inconclusive = small, poorly fitted or top-dose-only effect, or another doubt; inactive = no such curve, though single readings can be large; an effect the other way counts as inactive or inconclusive.

SMILES	Shiga toxin inh	NS1 inh	CHX counter	LmPK inh	TbPYK inhibitor	SARS PLP yeast
Cc1cc(OCc2cc(C(=O)N(C)CCc3cnn(C)c3)no2)cc(C)c1Cl	70	.	39	.	.	.
C=CCN1C(=O)c2ccc(C(=O)NCC(=O)Nc3c(C)cc(C)cc3C)cc2C1=O	/	/	/	/	.	.
COc1ccc(-c2[nH]ncc2CN2CCCC(C(=O)c3ccc(OC)cc3OC)C2)cc1 (centres undefined)	.	.	.	.	.	.
Cc1ccc(C(=O)NCCCc2ccccc2)s1	134.1	.	52.8	.	.	.
O=C(Cc1ccc(NC(=O)C2CCN(C(=O)C3CC3)CC2)cc1)Nc1ccc(C(=O)N2CCOCC2)cc1	/	/	/	/	.	/
C/C=C/c1ccc(OCCn2nnc3ccccc32)c(OC)c1	.	.	35	.	.	.
CCOC(=O)c1c(C)oc2ccc(O)c(CN(C)C)c12	.	.	.	.	.	.
COc1cccc(CNC(=O)c2sc3nc[nH]c(=O)c3c2C)c1	/	/	/	/	.	/
C=CCN1C(=O)/C(=C\c2cccc(OC(=O)c3ccco3)c2)SC1=S	.	.	.	.	.	.
O=C(Nc1nnc2n1CCS2)c1cc(C(F)(F)F)cc(C(F)(F)F)c1	/	/	/	/	.	/
COc1ccc(C2=NS(=O)(=O)N(C)C(C(=O)N3CCc4ccccc4C3)=C2)cc1OC	.	.	.	.	.	.
C/C(=N/OC(=O)c1c(F)cccc1F)c1nccs1	.	.	.	13µM	.	.
Cc1ccc(C(=O)N/N=C/c2ccc(OC(=O)c3ccccc3Cl)cc2)cn1	.	.	14	.	.	.
Cc1ccccc1NC(=S)NNC(=O)c1cccnc1	.	.	.	17.8µM	4.47µM	.
CC12CCC(=O)N1C(C(=O)NNC(=O)c1ccccc1)CS2 (centres undefined)	/	/	/	/	.	.
O=C(CCC(=O)N1CCN(c2ccc(O)cc2)CC1)c1cccs1	52	.	30	.	.	.
Cc1ccc(-c2noc(C3CCCN(C(=O)c4ccccc4)C3)n2)o1 (centres undefined)	59	.	41	.	.	.
Cc1ccc2ccc3c(c2n1)NS(=O)(=O)c1ccc(C(F)(F)F)cc1-3	.	/	.	/	/	/
CCOC(=O)C1CCN(Cc2ccc(O)c3ncccc23)CC1	110.2	.	21.7	.	.	?
CC12CCC(=O)N1C(C(=O)Nc1ccc(Br)cc1Cl)CS2 (centres undefined)	.	.	.	.	.	.
Cc1ccc(NC(=O)C(=O)Nc2ccccn2)cc1	69	.	38	?	.	.
O=C(CC1CCCCC1)N1CCCC(c2nc(-c3ccc(S(=O)(=O)N4CCCC4)cc3)no2)C1 (centres undefined)	.	.	.	.	.	.
O=S1(=O)C=C(SCc2cccc(Cl)c2)Nc2ccccc21	.	.	.	.	.	.
Cc1ccc(C(=O)NCC(=O)NC2CCC(C)CC2)s1 (centres undefined)	/	/	/	/	.	.
COc1ccc(NC(=S)Nc2ccccn2)cc1	134.8	.	46.5	.	.	.
SMILES	Shiga toxin inh	NS1 inh	CHX counter	LmPK inh	TbPYK inhibitor	SARS PLP yeast
CCOC(=O)c1c(C)[nH]c(C)c1S(=O)(=O)N1CCC(C(=O)N2CCN(c3cccc(C)c3)C(C)C2)CC1 (centres undefined)	/	/	/	/	.	/
Cc1cc(F)ccc1NC(=O)c1c(C)oc2c1C1=NCCN1C=N2	/	/	/	/	.	/
CC(C)C(C(=O)O)N1C(=O)/C(=C/c2ccc(Br)cc2)SC1=S (centres undefined)	20.7	/	26.8	/	/	/
CCCC12CN3CC(CCC)(CN(C1)C3c1ccccc1)C2=O (centres undefined)	/	/	/	/	.	/
COc1ccc(CNC(=O)Cn2nnc3ccccc3c2=O)cc1	60	.	22	.	.	.
Cc1cc(C)n(-c2nc3ccccc3c(=O)n2OCC(N)=O)n1	.	.	.	.	.	.
C=CCNc1ncnc2c1cnn2-c1ccc(OC)cc1	61	.	30	.	.	.
O=C(NCC1CC1)C1(S(=O)(=O)c2ccccc2)CC=CC1	.	.	.	.	.	.
CNC(=O)c1cc2ncc(C(F)(F)F)cc2s1	.	.	18.4	.	.	.
CCOc1ccc(CNS(=O)(=O)c2ccc3c(c2)CC(C)N3C(C)=O)cc1OC (centres undefined)	/	/	/	/	.	/
COC(=O)c1ccc(NC(=O)CN(c2ccc(OC)cc2)S(C)(=O)=O)cc1	63	.	53	.	.	.
COc1c(O)c(O)c2cc(OC)c3c(OC)cc(=O)c4c5c(=O)c(OC)c(C(C)=O)c6c5c(c1CC=6C)c2c34	.	/	.	/	/	/
COC(=O)n1ccc(C(=O)Nc2ccccc2F)n1	.	.	27	.	.	.
COc1cccc(CNc2cccc3cccnc23)c1O	+	.	16	.	.	.
COc1ccc(-c2noc(N3CCC(C(=O)NCc4ccc(Cl)cc4)CC3)n2)cc1	.	.	.	.	.	.
Cc1ccc(C(=O)Nc2ccc(C(=O)N/N=C/c3c[nH]c4ccccc34)cc2)cc1	.	.	.	.	.	.
O=C(Cc1cccc2ccccc12)NCC(=O)Nc1ccccc1F	.	.	.	.	.	.
CC(=O)C1(C)C(=O)N(c2ccc(F)cc2)C(=O)N1c1ccc(F)cc1 (centres undefined)	/	/	/	/	.	/
CC(C)C(NS(=O)(=O)c1cccc(C(F)(F)F)c1)C(=O)N1CCc2ccccc2C1 (centres undefined)	.	?	.	.	.	.
O=C(NCCc1c[nH]c2ccccc12)c1cnc2n(c1=O)CCS2	58.8	.	30.5	.	.	.
CC(C)c1nc(N2CCN(C(=O)c3ccccc3)CC2)c(C#N)c2c1COC(C)(C)C2	.	.	.	.	.	.
Cc1ccc(-n2nc(C)c3c2OC(N)=C(C#N)C3c2cccs2)cc1 (centres undefined)	.	.	17	.	.	.
CC(/C=N/NC(=O)Cc1cccn1C)=C\c1ccccc1	74.1	.	19.9	.	.	.
CC(=O)/C=C/n1c(=S)oc2ccccc21	.	.	32	.	.	.
